The record followed here is PubChem BioAssay.

The test system of test [1] is XIP peptide (Xip251-270) binding. Nature of the test: XIP fragment 251-270 binding compounds – biochemical, small-molecule microarray, fluorescence 635/667 nm, 0.1 µg/mL protein, primary screen (AID 1182). The conditions noted are these: fluorescent protein binding, 635 nm, higher = more signal, called active from +8 up or from −8 down.
The subject of another test is XIP peptide (Xip251-270). The experiment in a line: compounds binding XIP fragment 251-270 – biochemical, small-molecule microarray, fluorescence 635/667 nm, 0.5 µg/mL protein, primary screen (AID 1183). The note with it: fluorescence 635 nm, higher = more signal.
A short description of test [2]: blood-stage malaria parasite viability loss – strain 3D7, DAPI fluorescence, 100 nL, primary screen (AID 1184).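 Also: parasites grown inside human red blood cells in medium with human serum.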 The conditions noted are these: P. falciparum 3D7 growth, 3 d, higher = more signal.
Test [3] has as its target Homeobox protein Hox-A13 (Mus musculus) (UniProt Q62424). Nature of the test: disruptors of Hoxa13 oligonucleotide interaction – biochemical, fluorescence polarization, labeled oligonucleotide, primary screen (AID 1185). The note with it: Hoxa13:DNA binding, 15 min, higher = more signal, called active from +8 up or from −8 down.

Active and inactive are the calls of the source.

Homeobox protein Hox-A13 (Mus musculus), sequence (Q62424 whole entry, looked up): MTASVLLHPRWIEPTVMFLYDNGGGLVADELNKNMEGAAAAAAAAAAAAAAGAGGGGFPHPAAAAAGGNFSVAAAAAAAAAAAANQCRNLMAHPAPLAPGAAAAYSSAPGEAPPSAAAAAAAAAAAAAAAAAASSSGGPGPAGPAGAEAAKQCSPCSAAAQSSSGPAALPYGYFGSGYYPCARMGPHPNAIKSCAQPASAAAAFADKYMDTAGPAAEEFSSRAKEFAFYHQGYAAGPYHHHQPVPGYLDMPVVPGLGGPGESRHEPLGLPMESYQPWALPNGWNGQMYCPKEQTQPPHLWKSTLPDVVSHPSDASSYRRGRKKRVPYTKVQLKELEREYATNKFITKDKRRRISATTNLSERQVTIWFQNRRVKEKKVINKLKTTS

As to `COC(=O)CC1OC1[C@H](C)[C@@H](OC)C(C)C` (stereo partly specified), the composite z-score in test [1] was -0.0835 (inactive); in the test on XIP peptide (Xip251-270), -0.739. The z-score in test [2] is 0.599; in test [3] it was -4.65 (inactive).
The corresponding values for `C#CCCCON=C1C[C@@H](O)[C@@H](O)[C@@H]2[C@@H]3C(=O)N(CCC(=O)OCC)C(=O)[C@@H]3CC[C@@H]12` are -0.349 (inactive), 0.365, 0.165 and -5.09 (inactive).
The corresponding values for `CC(C)CN1CCc2nc(-c3ccccc3)c3c(c2CC1)CO[C@@H](C)C3` are 0.277 (inactive), -0.399, -0.235 and -0.219 (inactive).
The corresponding values for `CC(C)=NOCc1cccc(-c2cc(-c3ccccc3)no2)c1` are 1.13 (inactive), 0.326, 2.06 and 0.515 (inactive).
For the molecule `O=C1CCCC=C1C(O)CCOCc1ccccc1` (stereo unspecified), the composite z-score is -0.294 (inactive) in test [1] and 0.0941 in the test on XIP peptide (Xip251-270). The z-score was -0.929 in test [2] and -0.861 (inactive) in test [3].
The corresponding values for `COc1ccc(O[C@H]2C=C[C@@H](c3ccccc3)O[C@@H]2COC(=O)CCC(C)=NO[C@H](C)c2cn([C@@H]3COC[C@H]3O)nn2)cc1` are 0.0628 (inactive), 0.596, -1.52 and -6.96 (inactive).
The corresponding values for `CCCNC(=O)OC[C@H]1O[C@H](CCON=C2[C@H]3CCn4c(=O)n(-c5ccccc5)c(=O)n4[C@H]3[C@H](O)[C@@H]3O[C@H]23)C=C[C@@H]1Oc1ccc(OC)cc1` are 0.118 (inactive), 0.592, -1.01 and -6.53 (inactive).
For `O=C1[C@H]2[C@H]3[C@H](O)[C@H](O)CC(=NO[C@@H]4O[C@H](CO)[C@@H](O)[C@H](O)[C@H]4O)[C@H]3CC[C@H]2C(=O)N1C1CCCCC1` the same measures were 0.269 (inactive), 0.653, 0.418 and -4.7 (inactive).
For `CC(C)=NOCc1ccc(-c2cc(-c3ccccc3)no2)cc1`, the composite z-score in test [1] was -0.191 (inactive); in the test with XIP peptide (Xip251-270), -0.0722. The z-score in test [2] was 0.382; in test [3], 0.736 (inactive).
In the case of `CO[C@@H]1COC(=O)CC=C[C@@H](C)[C@@H]2C=C[C@@H](O)[C@@H](COC(=O)CC=C[C@H]1C)O2`, the composite z-score in test [1] was 0.794 (inactive); in the test on XIP peptide (Xip251-270), -0.317. Besides, the results for the z-score in test [2] and in test [3] were 0.328 and -0.816 (inactive), respectively.
For `C=CC[C@@H]1C=C[C@H](ON=C2c3cc(OC)ccc3O[C@H](c3cccc(OC)c3)[C@H]2O)[C@@H](CO)O1` the same measures were 0.0897 (inactive), -0.479, 0.888 and -5.69 (inactive).
The corresponding values for `C[C@@H](c1ccccc1)N1C(=O)[C@H]2[C@H]3[C@H](O)[C@H](O)CC(=NNC(=O)OCc4ccccc4)[C@H]3CC[C@H]2C1=O` are -0.724 (inactive), -0.131, -0.547 and -5.68 (inactive).
As for `CCN1C(=O)[C@H]2[C@H]3[C@H](O)[C@H](O)CC(=NOCc4ccccc4)[C@H]3CC[C@H]2C1=O`, the composite z-score in test [1] is -0.0513 (inactive); in the test with XIP peptide (Xip251-270) it was 0.172. The z-score in test [2] was 0.783; in test [3], -1.15 (inactive).
As for `O=C(NN=C1C[C@@H](O)[C@@H](O)[C@@H]2[C@@H]3C(=O)N(c4cccc(Oc5ccccc5)c4)C(=O)[C@@H]3CC[C@@H]12)OCc1ccccc1`, the composite z-score in test [1] was -0.0987 (inactive); in the test on XIP peptide (Xip251-270) it was 0.381. Further, the values for the z-score in test [2] and in test [3] were -0.763 and -4.96 (inactive), respectively.
The corresponding values for `COC(=O)[C@H](C)NC(=O)CCC1CC(OC(=O)NCc2cccc3ccccc23)CC2(CCCC(COC(=O)NCC3CCCCC3)O2)O1` (stereo partly specified) are 0.0034 (inactive), 0.689, -1.96 and -2.34 (inactive).
The corresponding values for `Cc1cc2c(c(=O)o1)[C@H](O)[C@H]1O[C@H]1C2=O` are 0.326 (inactive), -0.311, -0.811 and -4.87 (inactive).
The corresponding values for `CCOC(=O)CCN1C(=O)[C@H]2[C@H]3[C@H](O)C=CC(=O)[C@@H]3CC[C@H]2C1=O` are 0.58 (inactive), 0.0156, -0.0439 and -0.525 (inactive).
As to `COc1cccc([C@H]2Oc3ccc(OC)cc3C(=NO[C@H](C)c3cn([C@@H]4COC[C@H]4O)nn3)[C@@H]2O)c1`, the composite z-score is 0.0524 (inactive) in test [1] and -0.561 with XIP peptide (Xip251-270). The z-score was -0.866 in test [2] and -2.61 (inactive) in test [3].
Turning to `O=C1[C@H]2[C@H]3[C@H](O)[C@H](O)CC(=NOC[C@@H](O)COCc4ccco4)[C@H]3CC[C@H]2C(=O)N1c1cccc(Oc2ccccc2)c1`, the composite z-score in test [1] was 0.283 (inactive); with XIP peptide (Xip251-270) it was 0.638. The z-score in test [2] was 0.499; in test [3], 0.338 (inactive).
With `O=C1C2=CC[C@H]3C(=O)N(Cc4ccc5c(c4)OCO5)C(=O)[C@H]3[C@H]2[C@H](O)[C@@H]2O[C@H]12`, the composite z-score was 0.225 (inactive) in test [1] and 0.0823 with XIP peptide (Xip251-270). Moreover, the z-score in test [2] was 1.68; in test [3], -0.229 (inactive).
Consider `CCOC(=O)[C@H](Cc1ccccc1)NC(=O)CCC1CC(OC(=O)NCc2ccc3c(c2)OCO3)CC2(CCCC(COC(=O)NCC(c3ccccc3)c3ccccc3)O2)O1` (stereo partly specified), for which the results for the composite z-score (in test [1]; in the test with XIP peptide (Xip251-270)) were 0.48 (inactive) and 0.308, respectively. Moreover, the z-score is -0.909 in test [2] and -3.45 (inactive) in test [3].
For `CCN1C(=O)[C@H]2[C@H]3[C@H](O)[C@H](O)CC(=NOCC=C(C)CCC=C(C)C)[C@H]3CC[C@H]2C1=O` the same measures were 1.09 (inactive), 0.762, 1.97 and 0.0102 (inactive).
In the case of `CC(C)[C@@H](OCc1ccccc1)[C@H](C)C=NO[C@H](C)c1cn([C@H](CO)Cc2ccccc2)nn1`, the results for the composite z-score (in test [1]; with XIP peptide (Xip251-270)) were -0.2 (inactive) and 0.353, respectively. The z-score in test [2] is 0.325; in test [3], -4.42 (inactive).
As to `COc1ccc(O[C@@H]2[C@H](O)CO[C@H]2C=CC#Cc2ccccc2)cc1`, the composite z-score is -0.0908 (inactive) in test [1] and 0.799 in the test on XIP peptide (Xip251-270). The z-score in test [2] was -0.456; in test [3] it was -3.09 (inactive).
